Measured values taken from PubChem BioAssay (Tox21).
Results filed as inconclusive are left out. The source made the active and inactive calls. Unless noted, calls come from the whole dose curve.

Assays:
[1] = Nuclear factor erythroid 2-related factor 2/antioxidant responsive element (Nrf2/ARE) small molecule agonists: qHTS cell viability counter screen in human keratinocytes (AID 1919968; active = well fitted curve in the direction sought with a large enough effect in the repeat runs; an effect the other way counts as inactive or inconclusive; note: nearly all actives have a fitted effect of over 55% in size)
How it was run: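 HaCaT ARE reporter line, 1,500 cells/well; 5 h settle, 37 C/5% CO2; cpd in DMSO pinned; 23 h exposure; CellTiter-Fluor, 1 h; fluorescence.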

[2] = Nuclear factor erythroid 2-related factor 2/antioxidant responsive element (Nrf2/ARE) small molecule agonists: luciferase reporter gene qHTS assay in human keratinocytes (AID 1919969); note: nearly all actives have a fitted effect of over 35% in size; note: potency is the fitted concentration of half-maximal effect
[3] = target: Gonadotropin-releasing hormone receptor (Homo sapiens) (UniProt P30968); assay: Human gonadotropin-releasing hormone receptor (GnRHR) small molecule agonists, calcium flux assay in GnRHR-HEK293 cells (AID 1920063); note: nearly all actives have a fitted effect of over 35% in size
How it was run: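 GnRHR-HEK293, 1500 cells/well, 18 h 37 C/5% CO2; Ca dye 1 h 37 C; cpd pinned (DMSO), agonist mode; kinetic FL 480/540, 3 min, 1 s reads; 15 conc, n=3.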

[4] = target: KiSS-1 receptor (Homo sapiens) (UniProt Q969F8); assay: Human kisspeptin (KISS1R) small molecule agonists, calcium flux assay in KISS1R-HEK293 cells (AID 1920064; active = well fitted curve in the direction sought with a large enough effect in the repeat runs; an effect the other way counts as inactive or inconclusive)
How it was run: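 Stable human KISS1R HEK293 line; 18 h plating, 37 C/5% CO2; calcium dye 1 h 37 C; compound pin transfer; kinetic fluorescence Ex/Em 480/540, 3 min.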

[5] = G protein-coupled receptor (GPCR) small molecule agonists, calcium flux assay: HEK293 wild type cell line counter screen (AID 1920065)
How it was run: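 Kinetic fluorescence at Ex/Em 480/540, recorded every second over 3 min, served as the read-out after compound addition. Each compound was tested at 15 concentrations in triplicate on cells pre-loaded with calcium dye for 1 h.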

[6] = p53 small molecule agonists, cell-based qHTS assay with human liver microsomes (AID 1963577);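 note: p53 response element beta-lactamase reporter cells with liver microsomes plus NADPH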
How it was run: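 In this qHTS, p53 response-element beta-lactamase cells receive test compound together with a microsome/NADPH activating system (0.5 mg/mL final each) and are incubated 16 h at 37 C before LiveBLAzer fluorescence detection.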

[7] = p53 small molecule agonists, cell-based qHTS assay with rat liver microsomes (AID 1963578)
How it was run: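 Agonist mode in p53RE-bla reporter cells, with compounds co-incubated 16 h at 37 C alongside 0.5 mg/mL rat liver microsomes and 0.5 mg/mL NADPH (final), followed by a 2 h LiveBLAzer detection step.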

[8] = p53 small molecule agonists, cell-based qHTS assay with human liver microsomes: qHTS cell viability counter screen (AID 1963579); note: nearly all actives have a fitted effect of over 45% in size
How it was run: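 Metabolically activated exposure: compounds, human liver microsomes and NADPH (0.5 mg/mL final apiece) were added to p53RE-bla cells seeded 5 h earlier, left 16 h at 37 C, and then assessed for viability by CellTiter-Glo luminescence.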

[9] = p53 small molecule agonists, cell-based qHTS assay with rat liver microsomes: qHTS cell viability counter screen (AID 1963580); note: nearly all actives have a fitted effect of over 45% in size; note: potency is the fitted concentration of half-maximal effect
How it was run: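 p53RE-bla HCT-116 cells were exposed 16 h at 37 C to compounds with rat liver microsomes (0.5 mg/mL) and NADPH (0.5 mg/mL). Viability was measured in the same wells as ATP content by CellTiter-Glo luminescence.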

[10] = p53 small molecule agonists, cell-based qHTS assay (AID 1963582; active = well fitted activation curve with a large enough effect in the signal ratio in the repeat runs, not every such curve was filed as active; the % refers to the signal ratio; note: potency is the fitted concentration of half-maximal effect)
How it was run: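 Reporter line: p53RE-bla. Pre-incubation 5 h, 37 C, 5% CO2; compound (DMSO, pin tool) 16 h, 37 C; B/G FRET substrate 2 h RT; fluorescence intensity read.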

[11] = target: 5-hydroxytryptamine receptor 2A (Homo sapiens) (UniProt P28223); assay: 5-hydroxytryptamine receptor 2A (HTR2A) small molecule antagonists, cell-based qHTS assay (AID 1963586); note: nearly all actives have a fitted effect of over 45% in size; note: potency is the fitted concentration of half-maximal effect
How it was run: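 Antagonist-mode intracellular calcium assay: DOI (4 nM) added after 5 min compound pre-incubation at room temperature to dye-loaded HTR2A-CHO cells. Fluorescence followed for 3 min, sampled every second.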

[12] = target: 5-hydroxytryptamine receptor 2A (Homo sapiens) (UniProt P28223); assay: 5-hydroxytryptamine receptor 2A (HTR2A) small molecule agonists, cell-based qHTS assay (AID 1963587); note: nearly all actives have a fitted effect of over 30% in size; note: potency is the fitted concentration of half-maximal effect
How it was run: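 CHO cells stably expressing human HTR2A, plated 18 h, loaded with calcium dye 1 h at 37 C. Agonist mode: compounds added and intracellular calcium fluorescence recorded kinetically for 2 min at 1 sec intervals.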

[13] = target: Muscarinic acetylcholine receptor M1 (Homo sapiens) (UniProt P11229); assay: Cholinergic receptor muscarinic 1 (CHRM1) small molecule antagonists, cell-based qHTS assay (AID 1963588); note: nearly all actives have a fitted effect of over 40% in size; note: potency is the fitted concentration of half-maximal effect
How it was run: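 CHRM1-CHO calcium-flux assay, antagonist mode. Cells were seeded 18 h, dye-loaded 1 h at 37 C and given compound for 5 min at RT, then acetylcholine was added at 50nM. FDSS fluorescence was read 3 min; 15 concentrations, three runs.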

[14] = target: Muscarinic acetylcholine receptor M1 (Homo sapiens) (UniProt P11229); assay: Cholinergic receptor muscarinic 1 (CHRM1) small molecule agonists, cell-based qHTS assay (AID 1963589); note: nearly all actives have a fitted effect of over 35% in size
How it was run: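 Human M1 in stable CHO line; 18 h plating, 1 h dye load 37 C; cpd added (agonist mode); Ca2+ fluorescence kinetic read, 1 s intervals; 15 conc, 3 runs.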

[15] = cAMP Responsive Elements (CRE) small molecule agonists, cell-based qHTS assay (AID 1963590)
How it was run: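 HEK 293T CRE-bla, 2,000 cells/well, 18 h preincubation 37 C/5% CO2; cpds (DMSO) pinned, 3 h; LiveBLAzer B/G FRET substrate, 2 h RT.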

[16] = cAMP Responsive Elements (CRE) small molecule antagonists, cell-based qHTS assay (AID 1963591; active = well fitted inhibition curve with a large enough effect in the signal ratio in the repeat runs, not every such curve was filed as active; the % refers to the signal ratio)
How it was run: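 Beta-lactamase reporter read by FRET substrate (LiveBLAzer B/G) after 2 h at room temperature. CRE-bla HEK293T cells had received compound plus 0.25 uM (final) NKH477 for 3 h at 37 °C.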

[17] = target: Beta-2 adrenergic receptor (Homo sapiens) (UniProt P07550); assay: Adrenergic beta2 receptor (ADRB2) small molecule antagonists, cell-based qHTS assay (AID 1963592); note: series mostly up to about 92 µM; nearly all actives have a fitted effect of over 50% in size
How it was run: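 Cells (CHO, stable ADRB2 overexpression) incubated 18-20hr at 37C; compounds added from DMSO; agonist mix (1nM isoproterenol, 100uM IBMX, 25uM Ro-20-1724) added; 0.5hr RT; d2-cAMP and anti-cAMP-cryptate added; 1hr RT; 665/615 nm read.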

[18] = target: D(2) dopamine receptor (Homo sapiens) (UniProt P14416); assay: Dopamine D2 receptor (DRD2) small molecule antagonists, cell-based qHTS assay (AID 1963595; active = well fitted inhibition curve with a large enough effect in the signal ratio in the repeat runs, with a control signal flat; the % refers to the signal ratio; note: potency is the fitted concentration of half-maximal effect)
How it was run: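 Cells were plated and grown for 24 h at 37 °C. Ro20-1724 (0.1 mM final) went in first, then compound for 10 min. NKH477 (200 nM) with quinpirole (12 nM) followed for 30 min at RT, then HTRF detection reagents for 1 h.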

[19] = target: Beta-2 adrenergic receptor (Homo sapiens) (UniProt P07550); assay: Adrenergic beta2 receptor (ADRB2) small molecule agonists, cell-based qHTS assay (AID 1963593);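 note: CHO cells stably overexpressing human ADRB2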
How it was run: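 CHO cells stably over-expressing ADRB2 were plated overnight at 37C, then dosed with compounds plus a stimulation mix containing 100uM IBMX and 25uM Ro-20-1724 for 0.5hr at room temperature. cAMP was measured by HTRF competition, 1hr.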

[20] = target: D(2) dopamine receptor (Homo sapiens) (UniProt P14416); assay: Dopamine D2 receptor (DRD2) small molecule agonists, cell-based qHTS assay (AID 1963594); note: nearly all actives have a fitted effect of over 35% in size
How it was run: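 HEK293 cells stably expressing human DRD2, pre-treated with PDE inhibitor Ro20-1724 (0.1 mM final) and compound 10 min at room temperature, then stimulated with NKH477 (200nM […]) for 30 min. cAMP read by HTRF (665/620 nm).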

Measured: Potency

Muscarinic acetylcholine receptor M1 (Homo sapiens), sequence (P11229 whole entry, looked up): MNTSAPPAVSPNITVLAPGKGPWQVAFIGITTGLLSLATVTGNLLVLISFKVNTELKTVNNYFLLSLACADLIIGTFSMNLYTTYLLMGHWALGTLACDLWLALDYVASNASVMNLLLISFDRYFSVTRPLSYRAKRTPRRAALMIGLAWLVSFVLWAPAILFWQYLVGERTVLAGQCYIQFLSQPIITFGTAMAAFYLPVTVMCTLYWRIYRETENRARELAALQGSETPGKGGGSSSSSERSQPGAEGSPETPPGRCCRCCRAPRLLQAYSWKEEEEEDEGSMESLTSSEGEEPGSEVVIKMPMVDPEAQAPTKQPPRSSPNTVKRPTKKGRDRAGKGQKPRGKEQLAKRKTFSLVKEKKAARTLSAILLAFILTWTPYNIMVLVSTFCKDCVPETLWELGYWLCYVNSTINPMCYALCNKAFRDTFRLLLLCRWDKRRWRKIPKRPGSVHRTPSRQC
5-hydroxytryptamine receptor 2A (Homo sapiens), sequence (P28223 whole entry, looked up): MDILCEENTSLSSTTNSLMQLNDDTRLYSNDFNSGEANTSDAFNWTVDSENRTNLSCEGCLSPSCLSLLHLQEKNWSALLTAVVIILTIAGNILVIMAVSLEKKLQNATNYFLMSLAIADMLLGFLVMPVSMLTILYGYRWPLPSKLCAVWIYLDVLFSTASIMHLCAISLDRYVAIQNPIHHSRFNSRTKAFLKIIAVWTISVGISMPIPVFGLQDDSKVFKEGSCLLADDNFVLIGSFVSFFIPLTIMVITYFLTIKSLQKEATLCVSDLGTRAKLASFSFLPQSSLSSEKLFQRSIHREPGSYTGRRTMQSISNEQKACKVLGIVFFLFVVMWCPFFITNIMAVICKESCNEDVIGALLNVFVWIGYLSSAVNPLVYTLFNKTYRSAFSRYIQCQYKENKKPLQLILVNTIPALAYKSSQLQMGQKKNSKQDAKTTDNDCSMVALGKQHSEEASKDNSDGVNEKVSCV
Gonadotropin-releasing hormone receptor (Homo sapiens), sequence (P30968 whole entry, looked up): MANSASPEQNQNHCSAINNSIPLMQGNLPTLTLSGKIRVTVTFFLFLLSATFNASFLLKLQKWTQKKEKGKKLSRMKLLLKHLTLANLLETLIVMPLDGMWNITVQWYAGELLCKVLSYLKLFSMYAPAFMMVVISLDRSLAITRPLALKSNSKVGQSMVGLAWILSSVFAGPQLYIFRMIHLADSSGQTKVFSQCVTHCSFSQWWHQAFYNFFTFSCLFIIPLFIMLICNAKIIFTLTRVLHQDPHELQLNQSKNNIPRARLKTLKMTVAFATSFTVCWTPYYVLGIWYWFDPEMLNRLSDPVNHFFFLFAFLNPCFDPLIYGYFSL
D(2) dopamine receptor (Homo sapiens), sequence (P14416 whole entry, looked up): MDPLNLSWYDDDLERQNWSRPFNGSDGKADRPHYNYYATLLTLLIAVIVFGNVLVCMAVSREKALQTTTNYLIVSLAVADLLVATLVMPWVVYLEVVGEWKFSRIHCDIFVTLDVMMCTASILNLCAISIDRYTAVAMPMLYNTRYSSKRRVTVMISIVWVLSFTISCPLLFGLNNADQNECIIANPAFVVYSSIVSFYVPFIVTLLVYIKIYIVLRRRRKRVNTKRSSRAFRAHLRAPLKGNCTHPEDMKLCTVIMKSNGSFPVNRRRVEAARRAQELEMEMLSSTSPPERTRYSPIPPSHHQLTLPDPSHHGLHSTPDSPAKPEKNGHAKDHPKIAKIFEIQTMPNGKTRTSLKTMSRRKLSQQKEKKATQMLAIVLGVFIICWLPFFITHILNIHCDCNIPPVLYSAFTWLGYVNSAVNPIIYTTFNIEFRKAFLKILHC
Beta-2 adrenergic receptor (Homo sapiens), sequence (P07550 whole entry, looked up): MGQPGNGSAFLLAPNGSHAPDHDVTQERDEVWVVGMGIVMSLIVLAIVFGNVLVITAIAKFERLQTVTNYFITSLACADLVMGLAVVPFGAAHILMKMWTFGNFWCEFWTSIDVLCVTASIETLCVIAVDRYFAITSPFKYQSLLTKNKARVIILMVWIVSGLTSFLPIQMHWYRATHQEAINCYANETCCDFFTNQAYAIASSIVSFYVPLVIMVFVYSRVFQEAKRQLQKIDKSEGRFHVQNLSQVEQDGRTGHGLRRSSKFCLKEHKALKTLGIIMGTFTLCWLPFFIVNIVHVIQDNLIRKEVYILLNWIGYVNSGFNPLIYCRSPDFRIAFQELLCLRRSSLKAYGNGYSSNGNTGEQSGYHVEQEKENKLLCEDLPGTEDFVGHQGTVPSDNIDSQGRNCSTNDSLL
KiSS-1 receptor (Homo sapiens), sequence (Q969F8 whole entry, looked up): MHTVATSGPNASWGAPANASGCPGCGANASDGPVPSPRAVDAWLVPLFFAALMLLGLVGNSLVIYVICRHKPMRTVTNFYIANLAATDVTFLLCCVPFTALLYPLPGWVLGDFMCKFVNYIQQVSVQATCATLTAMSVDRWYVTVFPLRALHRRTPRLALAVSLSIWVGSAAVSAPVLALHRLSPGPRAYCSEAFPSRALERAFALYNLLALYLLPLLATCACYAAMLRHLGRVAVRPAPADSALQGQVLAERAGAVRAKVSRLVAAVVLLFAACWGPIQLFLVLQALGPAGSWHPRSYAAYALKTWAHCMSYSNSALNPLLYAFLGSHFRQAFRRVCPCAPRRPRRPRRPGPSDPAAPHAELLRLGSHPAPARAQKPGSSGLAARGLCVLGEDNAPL

O=C(O)c1ccncc1
not listed: [19] | [20]
inactive: all other assays above

CC1(C)C(=O)N(CO)C(=O)N1CO
not listed: [19] | [20]
inactive: all other assays above

COc1ccccc1OC(=O)Oc1ccccc1OC
inactive: all assays above

CCCCC(CC)(CO)CO
not listed: [19] | [20]
inactive: all other assays above

Cc1cnc(NS(=O)(=O)c2ccc(N)cc2)nc1
not listed: [19] | [20]
inactive: all other assays above

O=C(CN1CCN(Cc2ccc3c(c2)OCO3)CC1)N1c2ccccc2Sc2ccccc21
not listed: [17] | [19]
inactive: all other assays above

OCCCCCCO
active: [10] 41300 nM
not listed: [19]
inactive: all other assays above

Oc1ccc(Nc2ccccc2)cc1
active: [2] 61100 nM
not listed: [16] | [17] | [19]
inactive: all other assays above

CC(C)Nc1cccnc1N1CCN(C(=O)c2cc3cc(NS(C)(=O)=O)ccc3[nH]2)CC1
not listed: [16] | [19] | [20]
inactive: all other assays above

CCCCCCCCN1CCCC1=O
inactive: all assays above

Nc1ccc(S(=O)(=O)O)cc1
not listed: [19]
inactive: all other assays above

CN1C(C)(C)CCCC1(C)C
not listed: [19] | [20]
inactive: all other assays above

CCOC(=O)C(C)O (stereo unspecified)
not listed: [19]
inactive: all other assays above

CCCCOCCOC(=O)c1cccnc1
not listed: [19]
inactive: all other assays above

CN1CCOC(c2ccccc2)c2ccccc2C1 (stereo unspecified)
not listed: [20]
inactive: all other assays above

O=C1C=CCCC1
not listed: [19]
inactive: all other assays above

COc1ccccc1N1CCN(CCCCNC(=O)c2ccc(-c3ccc(C(C)=O)cc3)cc2)CC1
active: [11] 326 nM | [12] 53.5 nM | [13] 1030 nM | [18] 750 nM
not listed: [16] | [17] | [19]
inactive: all other assays above

Cc1ccc(O)cn1
not listed: [19]
inactive: all other assays above

COCCOCCOCCOC
not listed: [16] | [19]
inactive: all other assays above

COc1ccc(CCC(=O)c2c(O)cc(O[C@@H]3O[C@H](CO)[C@@H](O)[C@H](O)[C@H]3O[C@@H]3O[C@@H](C)[C@H](O)[C@@H](O)[C@H]3O)cc2O)cc1O
not listed: [19]
inactive: all other assays above

CSc1cnc(C)cn1
not listed: [19]
inactive: all other assays above

OCCCc1cccnc1
not listed: [19]
inactive: all other assays above

C=C(C)C1CCC(C)CC1O (stereo unspecified)
active: [9] 1620 nM
not listed: [19]
inactive: all other assays above

CC(=O)OC1CCC(C(C)(C)C)CC1 (stereo unspecified)
inactive: all assays above

CCCCCCCCOS(=O)(=O)O
not listed: [18] | [19] | [20]
inactive: all other assays above

CC(C)Oc1ccccc1O
not listed: [20]
inactive: all other assays above

CO[Si](CCCn1c(=O)n(CCC[Si](OC)(OC)OC)c(=O)n(CCC[Si](OC)(OC)OC)c1=O)(OC)OC
inactive: all assays above

CN(C)CCOCCN(C)CCO
not listed: [19]
inactive: all other assays above

CCCCCCCCCCCCCCBr
inactive: all assays above
